Screens: PubChem, National Center for Advancing Translational Sciences (NCATS)
DRD3 agonist: D3 dopamine receptor (human) agonism; P35462; D3R DiscoveRx beta-arrestin cells, luminescence, 90 min; max activation, %; actives 0.58% (n = 410,000); in the data active = max activation above about 30%; note: 0% is about no effect
Target sequence (P35462 whole entry, looked up): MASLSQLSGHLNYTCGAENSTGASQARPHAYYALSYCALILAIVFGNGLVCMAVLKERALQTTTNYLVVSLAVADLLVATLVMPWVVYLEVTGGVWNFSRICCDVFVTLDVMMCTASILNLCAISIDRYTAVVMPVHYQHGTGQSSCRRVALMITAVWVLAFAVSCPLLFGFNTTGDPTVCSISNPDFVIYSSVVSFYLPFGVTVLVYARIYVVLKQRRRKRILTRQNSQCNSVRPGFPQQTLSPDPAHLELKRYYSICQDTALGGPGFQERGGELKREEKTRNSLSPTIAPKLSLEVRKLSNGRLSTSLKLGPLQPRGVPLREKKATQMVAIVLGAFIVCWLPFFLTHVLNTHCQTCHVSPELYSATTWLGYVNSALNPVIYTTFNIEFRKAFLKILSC
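Agonist mode: compounds and dopamine controls were applied to plated cells for 90 min at 37 degrees C after an overnight attachment at 1500 cells/well. Luminescent read-out followed 30 - 60 minutes at room temperature with DiscoveRx detection reagent.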
Glioma ERSR ind: induces the endoplasmic reticulum stress response in human glioma cells | U87-MG GRP78 promoter luciferase reporter, 16 h | Potency, µM, for the others: at the top dose activation, most hits filed as activators | actives 0.02% (n = 420,000); note: potency is the fitted concentration of half-maximal effect; series mostly up to about 76 µM; % of control where 0% means no effect; nearly all actives have a fitted effect of over 35% in size
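Stably transfected U87-MG glioma cells carrying a GRP78-based luciferase sensor; 16 h compound incubation. Luminescence end-point read 10 min after Bright-Glo addition at room temperature.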
Nrf2 activator: activates Nrf2 signaling. Potency, µM (titrated, usually from 46.1 µM), inactives show at the highest dose activation, hits mostly activators. AID 624171. AREc32 ARE-luciferase reporter (MCF7-derived line), luminescence, 24 h. actives 0.31% (n = 410,000); note: potency is the fitted concentration of half-maximal effect; % of control where 0% means no effect; nearly all actives have a fitted effect of over 65% in size
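Each well held 1000 AREc32 cells, which were incubated with compound for 24 hr at 37 deg C after overnight attachment, and ARE reporter activity was quantified by firefly luciferase luminescence.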
D3 antag: D3 dopamine receptor (human) antagonism. D3R cells, DiscoveRx beta-arrestin luminescence, antagonist mode; active compounds read low. max response, negative = inhibition, %. actives 2.5% (n = 360,000). P35462. AID 652054; in the data active = max response below about -50%; inconclusive = no clear call, values can overlap the other calls; note: % is set by controls: 0 for no effect and ±100 for the full control effect
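Cells expressing the human receptor were seeded at 1500 cells/well, incubated overnight at 37 degrees C in 5% CO2, then exposed to library compounds with dopamine controls for 90 minutes at 37 degrees C before luminescent detection.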
* marks the source's active call; other numbers are inactive results; ? = inconclusive; · = no result given; ! = not confirmed by another sample; [ ] = another dose, or the depositor's remark. This is a sample that favours compounds with a hit; in the whole collection about 3% have one here. Unless noted, calls come from the whole dose curve; as a rule, active = well fitted curve in the direction sought with a large enough effect; inconclusive = small, poorly fitted or top-dose-only effect, or another doubt; inactive = no such curve, though single readings can be large; an effect the other way counts as inactive or inconclusive.

SMILES	DRD3 agonist	Glioma ERSR ind	Nrf2 activator	D3 antag
COC(=O)/C(=C\c1ccc(O)cc1)c1nc2ccccc2[nH]1	-5	1%	7%	3
Cc1cc(C)nc(Nc2ccccc2Cl)n1	-15	-6%	0%	-70*
Cc1cccn2c(=O)c3cc(C(=O)NCc4ccco4)c(=N)n(CCc4ccccc4)c3nc12	10	4%	6%	-11
COc1ccc(CN2CCc3ccccc3C2)c(OC)c1OC	-30	-4%	0%	-75*
CC[C@@]1([C@@H]2O[C@@H]([C@H]3O[C@@](O)(CO)[C@H](C)C[C@@H]3C)C[C@@H]2C)CC[C@H]([C@]2(C)CC[C@]3(C[C@H](O)[C@@H](C)[C@@H]([C@@H](C)[C@@H](OC)[C@H](C)C(=O)O)O3)O2)O1 (stereo in doubt)	75*!	·	·	·
Cc1nc(NCc2c(F)cccc2F)sc1-c1ccn(CCN2CCOCC2)n1	·	-2%	·	·
CN(C)/[N+]([O-])=N/Oc1ccc([N+](=O)[O-])cc1[N+](=O)[O-]	·	-11%	·	·
Cc1ccc(C(=O)N/N=C\c2ccc(Br)o2)o1	-31	0%	6%	-22
COc1ccc(C(C#N)=C2C=C(Cl)C(=NO)C=C2Cl)cc1	-14	0%	11µM*	-5
CC(C)n1cnc2c(N(C)c3ccccc3)nc(N(CCN(C)C)Cc3ccccc3)nc21	-44	-3%	-3%	-70*
CC1CCCCN1C/C=C/c1ccccc1[N+](=O)[O-] (centres undefined)	-21	-2%	0%	-29
N#Cc1nc(-c2ccc(OCc3ccccc3Cl)cc2)oc1N1CCCCCC1	·	-3%	·	·
O=c1cc(COc2ccccc2[N+](=O)[O-])nc2sccn12	5	1%	8.9µM*	-2
c1cncc(OC2CCN(Cc3ccc4c(c3)CN(Cc3ccc5c(c3)CCO5)CCO4)CC2)c1	·	-4%	·	·
C[C@]12c3[nH]c4ccc(Cl)cc4c3CCN1C(=O)[C@@H](CC(=O)NCC13CC4CC(CC(C4)C1)C3)C[C@@H]2C(=O)N1CCOCC1	-23	-1%	-2%	-50*
C=CCn1c(=O)/c(=C/c2ccc(O)cc2)s/c1=C(/C#N)c1nnc2n1CCCCC2	-12	-4%	0%	-14
O=S(=O)(Nc1ccccc1)c1ccc(Oc2ncc(C(F)(F)F)cc2Cl)cc1	-1	-15%	0%	-63*
CCOC(=O)[C@@H]1[C@H]2COc3cc(OC)ccc3[C@H]2N2C(=O)N(c3ccc(Cl)cc3)C(=O)[C@]12C	1	-5%	2%	13
COc1cc(OC)cc(-c2nc3n(n2)C(c2ccccc2F)C(C(=O)Nc2cccnc2)=C(C)N3)c1 (centres undefined)	-6	-2%	4%	·
O=C(CCC(=O)N/N=C/c1ccc(Br)s1)NCc1ccccc1	1	-3%	12%	13
O=C(/C=C/c1ccc(O)c(O)c1)c1ccc(O[C@@H]2O[C@H](CO)[C@@H](O)[C@H](O)[C@H]2O)c(O)c1O	·	-3%	·	·
O=C(CSc1nnc(C2CC2)n1C1CC1)c1ccc(Br)s1	0	6%	9%	-65*
Cc1cc(C)n2nc(C(=O)NCC3Cc4cccc(-c5ccc(S(C)(=O)=O)cc5)c4O3)cc2n1 (centres undefined)	·	3%	·	·
Clc1ccc(OCCN2CCOCC2)cc1Cl	1	3%	0%	-66*
CC(=O)N1CCc2cc(Br)cc(S(=O)(=O)CCC(=O)N3CCN(c4cccc(C)c4C)CC3)c21	5	0%	0%	·
SMILES	DRD3 agonist	Glioma ERSR ind	Nrf2 activator	D3 antag
O=C(/C=C\Nc1cccc(F)c1)c1cccs1	2	-4%	4µM*	-2
Cn1c(CN2CCCC2)nc2cc(NS(=O)(=O)c3ccccc3)ccc21	-35	-1%	0%	-80*
CC(C)(C)c1nnc(N/N=C/c2cc(Br)ccc2O)n(N)c1=O	57*	1%	6%	90
Cc1ccc(S(=O)(=O)NCc2ccc(C(=O)NCCN(Cc3ccccc3)C(C)C)cc2)cc1	-19	-5%	3%	-79*
O=C(CN1CCOCC1)Nc1ccc(S(=O)(=O)N2CCCCCC2)cc1	31*	-5%	0%	4
COc1cc(/C=C/c2ccc3cccc(O)c3n2)cc(Cl)c1OC	-17	-5%	?	-52*
O=C(N/N=C/c1ccccn1)c1[nH]c2ccc([N+](=O)[O-])cc2c1-c1ccccc1	-8	-2%	3%	-60*
c1ccc(COC[C@@H]2CO2)cc1	·	-1%	·	·
COCCNC(=O)Cn1cc(/C=C(\C#N)C(=O)NC2CCCC2)c2ccccc21	-5	?	0%	-60*
O=C(CN1C(=O)c2cccnc2Oc2ccc(Cl)cc21)N1CCOCC1	-2	-5%	-1%	-8
Cc1ccc2c(c1)nnn2C1CCN(CC(=O)N2c3ccccc3CC2C)CC1 (centres undefined)	-9	-2%	0%	-70*
O=C(NCCCN1CCN(c2ccccc2F)CC1)C1CCN(S(=O)(=O)N2CCOCC2)CC1	26	-4%	-1%	?
COc1cc2nc(N3CCCN(C)CC3)nc(NC3CCN(C)C3)c2cc1OC (centres undefined)	·	-3%	·	·
Cc1cc2nc3c(nc2cc1C)C1(C(=O)O)CCC3(C)C1(C)C (centres undefined)	0	1%	0%	13
Cn1cc(-c2cc3n(n2)CCC(=O)N3CCCC(=O)Nc2ccccc2F)c2ccccc21	-10	-4%	1%	·
CCCCNc1c(-c2ccc(-c3ccc(OC)cc3)c(OC)c2)nc2ccccn12	102*	-4%	-2%	188
CC(=O)Nc1ccc(S(=O)(=O)NCCc2csc3nc(-c4cccc(C)c4)nn23)cc1	3	0%	1%	·
Nc1nc2ncn(COCCO)c2c(=O)[nH]1	·	-2%	·	·
N#Cc1c(NC(=O)c2ccc(-c3ccccc3[N+](=O)[O-])o2)sc2c1CCCC2	-14	-1%	22%	-117*
Cc1ccccc1N=Nc1ccc(O)c2ncccc12	-4	-1%	9%	-117*
Oc1c(C(c2ccccn2)N2CCCCC2)cc(Cl)c2cccnc12 (centres undefined)	-22	-7%	0%	-76*
CCCn1nc2cc(C(=O)NCc3ccc4c(c3)OCO4)ccc2c1OCC	-6	-2%	0%	-13
Oc1c(Br)cc(Br)cc1/C=N/N1CCN(Cc2ccccc2)CC1	-28	1%	0%	-80*
Cc1nn(-c2ccccc2)c(C)c1/C=N/n1c(-c2ccccc2Br)n[nH]c1=S	-1	-1%	4%	-19
COc1ccccc1-c1cnnc(N/N=C/c2ccc(-c3cccc(Br)c3)o2)n1	57*	-5%	0%	19
COC(=O)[C@H]1[C@@H](C)N(Cc2ccccc2)C(=O)N[C@H]1c1ccccc1	3	-5%	-1%	-55*
CN1CCN(CCn2c(=S)[nH]c3ccccc3c2=O)CC1	-6	-5%	-1%	14
CC1CCN(S(=O)(=O)c2ccc3c(c2)N(CC(=O)NCCCN(Cc2ccccc2)C(C)C)C(=O)CO3)CC1	-7	2%	-1%	-12
